This is an account of results in PubChem BioAssay.

This experiment deals with Concanavalin-A (Canavalia ensiformis) (UniProt P02866). Description: compounds binding concanavalin A lectin – biochemical, small-molecule microarray, Alexa647 label, 635 nm, artefact control for SMM control protein annotation, primary screen (AID 1127).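 Note: z combines 667 nm emission intensity with signal-to-noise across three replicate slides.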 To be noted: ConA-A647 binding fluorescence, higher = more signal.
Concanavalin-A (Canavalia ensiformis), sequence (P02866 whole entry, looked up): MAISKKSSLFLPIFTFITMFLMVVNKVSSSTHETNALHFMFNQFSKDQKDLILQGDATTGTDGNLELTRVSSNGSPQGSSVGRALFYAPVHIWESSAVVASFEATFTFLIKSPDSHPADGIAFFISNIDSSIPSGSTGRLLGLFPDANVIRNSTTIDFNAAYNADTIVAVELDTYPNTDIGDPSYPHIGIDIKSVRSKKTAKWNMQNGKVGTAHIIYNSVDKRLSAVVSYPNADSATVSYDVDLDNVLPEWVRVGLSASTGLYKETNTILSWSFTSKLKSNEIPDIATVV
Turning to `CC[C@H]1C2=C3C(CC[C@H]4C(OCc5ccc(F)cc5C(F)(F)F)OC[C@](C)([C@@H]34)N(C(=O)OC(C)(C)C)C2)C(COC)C1COC` (some centres not stated), the composite z-score was 0.401.
For `CC(C)N1C(=O)C[C@@](C(=O)NCCCN(C)C)(c2ccc([N+](=O)[O-])cc2)[C@H]1c1ccc(CO)cc1` the value was -0.158; for `NC(=O)NCC#Cc1ccc2c(c1)[C@]1(C(=O)N2)[C@H](C(=O)NC[C@H](O)c2ccccc2)[C@H]2C(=O)O[C@H](c3ccccc3)[C@H](c3ccccc3)N2[C@@H]1c1ccc(OCCO)cc1`, 0.798.
The compound `Cc1ccccc1C(O)C1C=CC2C(=O)N(C)C(=O)C2N1N(c1ccccc1)c1ccccc1` (configuration not stated) came in with a composite z-score of -0.752.
For `C=CCC(OC(C)=O)[C@@H]1[C@@H](N(Cc2cc3ccccc3o2)C(=O)c2ccc(C)cc2)c2cc(OCCCO)ccc2N1C(=O)Cc1ccc(OC)cc1` (some centres not stated) the value was 0.217; for `COC(=O)C1=CC(CCCO)=CC(C2CC2)N(C)C=C1C(=O)OC` (configuration not stated), 0.0472.
For `COc1cc2c(cc1OC)CN(C(=O)[C@@H]1[C@H]3C(=O)O[C@H](c4ccccc4)[C@H](c4ccccc4)N3[C@H](c3ccc(OCCO)cc3)[C@@]13C(=O)Nc1ccc(C#CC4(O)CCCCCC4)cc13)CC2` the value was 1.13.
Then `COc1cc(OC)c(C(O)C2C=CC3C(=O)N(c4ccccc4)C(=O)C3N2Nc2ccccc2)cc1Br` (configuration not stated), with 1.1; and `COc1ccc([Si](C)(C)[C@@H]2[C@@H](CC(=O)N(CCO)Cc3ccccc3)O[C@]3(C(=O)N(Cc4cccc(N5C(=O)c6cccc7cccc5c67)c4)c4ccccc43)[C@H]2C)cc1`, with 1.04; and `COC(=O)c1c2oc(c1C(=O)OC)C(=O)N(C)Cc1cn(nn1)C[C@H](Cc1ccccc1)NC(=O)N[C@H](CO)CC2`, with -1.17.
On to `O=C(CS)NCCCCCCNC(=O)[C@H]1C[C@H]2C(=O)N[C@@H](Cc3ccccc3)C(=O)N2[C@H]1c1ccc(O)cc1`, for which the composite z-score was 1.1.
Then `O=C1C2C=CC(C(O)c3ccccc3)N(Nc3ccccc3F)C2C(=O)N1c1ccccc1` (configuration not stated), with 0.532; and `CC(C)(C)N1CC=CC23O[C@@H]4C=CCOC(=O)[C@@H]4[C@H]2C(=O)N(CCCCCCO)[C@@H]3C1=O` (some centres not stated), with -0.375.
As to `CCCCO[C@H]1C[C@H]2C(I)=C[C@@H]1C(=O)[C@]21CO1`, the composite z-score was found to be 0.267.
Then `C=CCOC(=O)[C@H]1[C@@H]2C(=O)O[C@@H](c3ccccc3)[C@@H](c3ccccc3)N2[C@@H](c2ccc(OCCOC(=O)[C@@H]3C[C@@H]4C(=O)N5CCC[C@H]5C(=O)N4[C@@H]3c3ccc(O)cc3)cc2)[C@]12C(=O)Nc1ccc(I)cc12`, with 1.01.
Then `C=CCOC(=O)[C@H]1[C@@H]2C(=O)O[C@@H](c3ccccc3)[C@@H](c3ccccc3)N2[C@@H](c2ccc(OCCOC(=O)[C@H]3C[C@H]4C(=O)N[C@@H](CCCCNC(C)=O)C(=O)N4[C@H]3c3ccc(O)cc3)cc2)[C@]12C(=O)Nc1ccccc12`, with 1.16.
Then `CCOc1cc(C(O)C2C=CC3C(=O)N(C)C(=O)C3N2Nc2ccccc2)ccc1O` (configuration not stated), with 0.947.
Take `C#CCN([C@@H](Cc1ccc(O)cc1)C(=O)OC)[C@@H](/C=C/C1CC1)[C@H](O)Cc1ccccc1`: the composite z-score was -0.58.
Then `O=c1n(-c2ccccc2)c(=O)n2n1CC(COc1ccccc1)=C([C@H](O)CCc1ccccc1)[C@@H]2CO`, with -0.352.
Compound `CC(=O)NCCCC[C@@H]1NC(=O)[C@H]2C[C@@H](C(=O)NCCCC[N+](C)(C)C)[C@@H](c3cccc(OCCO)c3)N2C1=O` yielded a composite z-score of 1.1.
For `CN1C(=O)C2C=CC(C(O)c3ccccn3)N(N(c3ccccc3)c3ccccc3)C2C1=O` (configuration not stated) the value was 0.291; for `C[N+](C)(C)CCCCCCNC(=O)[C@H]1C[C@H]2C(=O)NCC(=O)N2[C@H]1c1ccc(O)cc1`, 0.758.
With `CCCC[C@@H]1C[C@H]1[C@@H](NC(=O)c1cccs1)c1ccc(C(F)(F)F)cc1`, the composite z-score was -0.162.
In the case of `COc1ccc(CCN2C(=O)[C@@]3(Cc4ccccc42)c2ccccc2C(=O)N(Cc2ccccc2OC)[C@H]3c2ccc(CO)cc2)cc1`, the composite z-score is -0.516.
On to `C[C@@H]1NC(=O)[C@@]23C(=O)N[C@@H](Cc4ccccc4)C2[C@H](C)[C@@]2(C)O[C@H]2C3/C=C/C/C=C\CNC(=O)[C@@H]2CCCN2C1=O` (some centres not stated), for which the composite z-score is -0.327.
The compound `C=C(/C(=C/C[C@H](OC(C)=O)c1cccc(OCCO)c1)c1cnc2ccccc2c1)C(C)C` gave a composite z-score of 0.689.
The compound `[N-]=[N+]=NCc1ccccc1[C@H]1OC(c2ccc(OCCCO)cc2)=N[C@@]1(CCS(=O)(=O)c1ccccc1)C(=O)NCC(O)CO` (some centres not stated) returned a composite z-score of 0.939.
